WT yeast gro inh – growth inhibition of WT yeast, mitochondrial fusion screen. mitochondrial fusion phenotypic screen, WT strain. inhibition, % at 10 µM. hit rate 2.1% among 190,000. AID 1362; in the data active = inhibition above about 58%; tested in S. cerevisiae
Lmaj promast – inhibitors of Leishmania major promastigote growth | inhibition, % at 10 µM | AID 1063 | Leishmania major promastigotes, resazurin fluorescence viability | hit rate 9% among 200,000; in the data active = inhibition above about 50%;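 note: promastigotes grown with compound for 44 hours at 28 °C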
RAM network inh – inhibitors of the yeast RAM network | S. cerevisiae dse1pr::URA3 reporter, 5-FOA growth OD615, 2 d; analog-sensitive cbk1-as2 kinase mutant strain | inhibition, % at 50 µM | hit rate 1.8% among 190,000;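 active = inhibition above a set limit, 3 SD over mean compound inhibition, cut at about 8.4% in these data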;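 note: 0% = DMSO-only wells with no growth and 100% = 10 µM 1-NA-PP1 full growth; inhibition rescues growth on 5-FOA so higher OD means more RAM inhibition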
CHOP inh – inhibitors of CHOP induction in ER stress response; inhibition, % at 10 µM; AID 2732; hit rate 3.8% among 220,000; CHO-K1 CHOP-promoter luciferase, tunicamycin-induced, 15-18 h;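 active = compounds that reduced the stress-induced luciferase reporter signal by more than about 70% of percent inhibition, limit read from the data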;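 note: 0% = tunicamycin plus vehicle and 100% = wells without tunicamycin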
CHOP inh conf – confirmation of CHOP induction inhibitors | inhibition, % at 10 µM | shares compounds with CHOP inh | CHO-CHOP promoter luciferase reporter, tunicamycin-induced, luminescence | AID 504437 | hit rate 45% among 2,100;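 active = mean of three repeat readings of reporter signal inhibition above a set limit, cut at about 70% in these data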;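 note: 0% = tunicamycin plus vehicle and 100% = wells lacking tunicamycin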
The depositor's hits bear a star. Sampled rows, rich in hits. Any-hit rate of the full collection: about 13%.

`CCCN(C(=O)c1ccco1)c1nnc(-c2ccncc2)s1` gave WT yeast gro inh -1, Lmaj promast 0, RAM network inh 1 and CHOP inh 9.
Cc1cc(/C=C(\C#N)C(=O)NC2CCCCCC2)c(C)[nH]1 was read as WT yeast gro inh 18, Lmaj promast 4, RAM network inh 4 and CHOP inh 5.
`OC1(c2ccc(Br)cc2)CCNCC1` gave WT yeast gro inh 10, Lmaj promast 84*, RAM network inh 0, CHOP inh 101* and CHOP inh conf 25.
For CCN(CC)c1ccc(NC2=C(Cl)C(=O)c3ccccc3C2=O)cc1 the results were WT yeast gro inh 49, Lmaj promast 19, RAM network inh 3, CHOP inh 107* and CHOP inh conf -11.
Screening CC1CCN(c2nc3ccc(C(=O)O)cc3s2)CC1 returned WT yeast gro inh -22, Lmaj promast -2, RAM network inh 2, CHOP inh 97* and CHOP inh conf 108*.
CC(NC(=O)c1ccc(Br)cc1)c1ccccc1 (stereo unspecified) was read as WT yeast gro inh 42, Lmaj promast -2, RAM network inh 1 and CHOP inh 21.
Screening CC(C)Cc1nc2c(nnn2Cc2ccccc2F)c(=O)[nH]1 returned CHOP inh 12.
For O=C(COC(=O)CCSc1ccccc1)NCc1ccccc1 the results were WT yeast gro inh 3, Lmaj promast 3, RAM network inh 1 and CHOP inh 15.
CC(C)CCNC(=O)NC(=O)COC(=O)/C=C/c1cc(Br)ccc1F was read as WT yeast gro inh -5, Lmaj promast -2, RAM network inh 6 and CHOP inh 66.
`Nc1ccc(N2CCCCCC2)cc1` gave WT yeast gro inh -8, Lmaj promast 100*, RAM network inh 4 and CHOP inh conf 128*.
Screening CCN(CC)c1ccc(/C=N/NC(=S)NCc2ccccc2)c(O)c1 returned WT yeast gro inh 2, Lmaj promast 3, RAM network inh 3, CHOP inh 100* and CHOP inh conf -66.
For O=S1(=O)NC(=NCCc2ccccn2)c2ccccc21 the results were WT yeast gro inh -7, Lmaj promast -2, RAM network inh 1 and CHOP inh -2.
`CC(=O)Nc1ccc(NC(=O)C(C)OC(=O)/C=C/c2cn(-c3ccccc3)nc2-c2cccnc2)cc1` (stereo unspecified) gave WT yeast gro inh 8, Lmaj promast -4, RAM network inh 2, CHOP inh 104* and CHOP inh conf 48.
For O=C(OCC(F)(F)F)c1cccc(COc2ccc3ccccc3c2)c1 the results were WT yeast gro inh -9, Lmaj promast -3, RAM network inh 2, CHOP inh 97* and CHOP inh conf 116*.
Screening COc1ccc(C)cc1NC(=O)c1ccccc1NS(=O)(=O)c1cccc2cccnc12 returned WT yeast gro inh -12, Lmaj promast 29, RAM network inh 0 and CHOP inh -3.
Screening O=C1c2ccccc2C(=O)C1c1nccc2ccccc12 returned WT yeast gro inh 18, Lmaj promast 5, RAM network inh 5, CHOP inh 106* and CHOP inh conf 104*.
Screening COc1ccc(OC)c(N=c2ssnc2Cl)c1 returned WT yeast gro inh 1, Lmaj promast 18, RAM network inh -1, CHOP inh 107* and CHOP inh conf -6.
O=C(/C=C/c1ccc2c(c1)OCO2)Nc1nncs1 was read as CHOP inh 1.
Screening O=C(CCCOc1ccc(Cl)cc1Cl)Nc1ncccn1 returned CHOP inh 24.
Screening Cc1cccc(OCC(=O)N/N=C\C=C\c2ccc3c(c2)OCO3)c1C returned WT yeast gro inh -9, Lmaj promast -2, RAM network inh 4, CHOP inh 98* and CHOP inh conf 95*.
COc1ccc(Cl)cc1NC(=O)c1cc(-c2cc(C)ccc2O)n[nH]1 was read as CHOP inh 100* and CHOP inh conf -9.
For Cc1ccc(-c2cc3c(nn2)-c2ccccc2C3=O)cc1 the results were WT yeast gro inh 52, CHOP inh 101* and CHOP inh conf 108*.
`Cc1ccc(COc2ccsc2C(=O)NNC(N)=S)cc1` gave WT yeast gro inh 7, Lmaj promast 7, RAM network inh 3 and CHOP inh 4.
`Cc1ccc(C(=O)Nc2nc3ccccc3c(=O)s2)cc1` gave WT yeast gro inh 2, Lmaj promast -8, RAM network inh 4, CHOP inh 102* and CHOP inh conf 11.
Screening NS(=O)(=O)c1cccc(-n2cnnn2)c1 returned CHOP inh 13.
COc1ccc(C(=O)NCc2nnc(SCC(=O)Nc3nc4ccccc4s3)o2)cc1OC was read as WT yeast gro inh -4, Lmaj promast 44, RAM network inh 2 and CHOP inh 26.
Screening CCCCCCn1c(SCCC)nc2c1c(=O)[nH]c(=O)n2C returned WT yeast gro inh -37, Lmaj promast 12, RAM network inh 6, CHOP inh 99* and CHOP inh conf 81*.
Screening O=C(CCSCCC(=O)Nc1c(F)c(F)c(F)c(F)c1F)Nc1c(F)c(F)c(F)c(F)c1F returned WT yeast gro inh -7, Lmaj promast 10, RAM network inh 1 and CHOP inh -20.
O=C1C(C2=NC(c3ccccn3)C3C(=O)N(c4ccc(Cl)cc4Cl)C(=O)C23)=C(O)c2ccccc21 (stereo unspecified) was read as CHOP inh 105* and CHOP inh conf 118*.
O=C(O)CCS(=O)(=O)c1nc(-c2cccs2)cc(C(F)(F)F)n1 was read as WT yeast gro inh 14, Lmaj promast 2, RAM network inh 0 and CHOP inh -42.
For COc1ccc(NC(=O)c2ccccc2-c2ccccc2)c(C)c1 the results were WT yeast gro inh -2, Lmaj promast -9, RAM network inh 3 and CHOP inh 13.
CCOC(=O)CCS(=O)(=O)c1nc(-c2ccccc2)cc(C(F)(F)F)n1 was read as WT yeast gro inh 33, Lmaj promast 8, RAM network inh -1 and CHOP inh conf 136*.
C#CCOCCOCCOCCNc1nc(N2CCN(C(=O)[C@H]([C@@H](C)CC)n3cc([C@@H](N)Cc4ccc(O)cc4)nn3)CC2)nc(N2CCN(C(=O)[C@H](CCCCN)n3cc([C@@H](N)CC(C)C)nn3)CC2)n1 was read as WT yeast gro inh -7, Lmaj promast -5, RAM network inh -2 and CHOP inh 5.
For O=C(N/C(=C/c1cccc(Br)c1)c1nc(=S)[nH][nH]1)c1ccccc1 the results were WT yeast gro inh -5, Lmaj promast 40, RAM network inh 1 and CHOP inh 35.
COc1ccccc1/C=C/C=N/NC(=O)c1cc(-c2ccc(C)o2)[nH]n1 was read as CHOP inh 2.
